The list is not random: actives were taken first. Their share in the collection is about 19%.
VP16 counter = Gal4-VP16 reporter inhibition counter-screen. 3.5% of 310,000 active. Potency, µM (highest dose often 53.6 µM), without a hit: top-dose activity, negative = inhibition, hits mostly inhibitors. Drosophila S2 Gal4-VP16 UAS-luciferase, luminescence, 20 h;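 further: Gal4-VP16 expression switched on by copper sulfate through the metallothionein promoter; nearly all actives have a fitted effect of over 50% in size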
DT40 TDP1 CPT = growth inhibition of DT40 Tdp1-/-;hTDP1 cells with camptothecin (screen for TDP1 inhibitors) | chicken DT40 Tdp1-/-;hTDP1 cells + 20 nM CPT, ATP luminescence, 48 h | Potency, µM (doses to about 46.2 µM), without a hit: top-dose activity change, negative = growth inhibition, actives largely listed as inhibitors | 12% of 420,000 active | AID 686979; further: nearly all actives have a fitted effect of over 55% in size
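Chicken DT40 Tdp1-/- cells stably complemented with human TDP1 were seeded at 400 cells/well in medium containing 20 nM camptothecin, exposed to pin-transferred compounds, and grown at 37 °C for at least 48 hr. Viability was read as ATP luminescence.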
RORg inh = inhibitors of mouse ROR gamma transcriptional activity; Drosophila S2 Gal4-RORgamma UAS-luciferase reporter, 20 h; 5.4% of 310,000 active; Potency, µM (doses to about 53.6 µM), inactives show at the top dose activity change, negative = inhibition, most hits filed as inhibitors; further: nearly all actives have a fitted effect of over 60% in size
Target sequence (P51450 whole entry, looked up, the tested form may be a part): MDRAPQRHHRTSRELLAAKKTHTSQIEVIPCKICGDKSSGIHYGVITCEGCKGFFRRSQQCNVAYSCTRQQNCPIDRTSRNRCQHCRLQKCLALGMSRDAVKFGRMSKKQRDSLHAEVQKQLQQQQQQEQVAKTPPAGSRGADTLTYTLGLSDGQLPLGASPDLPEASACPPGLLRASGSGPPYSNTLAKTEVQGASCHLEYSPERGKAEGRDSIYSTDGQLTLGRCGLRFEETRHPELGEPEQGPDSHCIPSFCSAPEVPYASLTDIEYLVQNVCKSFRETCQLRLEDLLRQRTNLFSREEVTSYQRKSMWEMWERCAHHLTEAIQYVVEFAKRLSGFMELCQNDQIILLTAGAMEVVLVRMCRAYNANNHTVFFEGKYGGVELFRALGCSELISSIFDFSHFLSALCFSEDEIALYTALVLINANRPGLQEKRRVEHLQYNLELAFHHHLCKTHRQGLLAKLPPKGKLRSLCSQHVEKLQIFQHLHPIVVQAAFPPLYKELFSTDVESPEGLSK
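Drosophila S2 cells stably expressing Gal4-DBD/mouse RORγ fusion under metallothionein promoter plus UAS-luciferase; compound 1 h, then 700 uM CuSO4 induction for 20 h at ambient temperature; inhibition read as reduced luminescence.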
TDP1 inh = inhibitors of human tyrosyl-DNA phosphodiesterase TDP1. recombinant TDP1, AlphaScreen DNA substrate cleavage. AID 485290. Potency, µM (doses to about 130 µM), inactives show top-dose activity change, negative = inhibition, hits mostly inhibitors. 0.28% of 350,000 active; further: nearly all actives have a fitted effect of over 40% in size
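Here, a 5' biotin and 3' phosphotyrosine-FITC DNA oligonucleotide reports Tdp1 activity: intact substrate bridges AlphaScreen beads, while cleavage leaves a 3' phosphate and drops signal. All incubations at room temperature.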
DT40 TDP1 no CPT = qHTS for Inhibitors of human tyrosyl-DNA phosphodiesterase 1 (TDP1): qHTS in cells in absence of CPT; DT40 Tdp1-/- hTDP1 cells, no CPT, ATP luminescence, 48 h; Potency, µM (titrated, usually from 46.2 µM), without a hit: at the highest dose activity change, negative = growth inhibition, usual class: inhibitors; 15% of 420,000 active; further: nearly all actives have a fitted effect of over 55% in size
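Chicken DT40 Tdp1-/- cells complemented with human TDP1, screened without camptothecin (DMSO vehicle only), 400 cells/well. Compounds pin-transferred, cells incubated at 37 °C for at least 48 hr. Growth read as ATP-dependent luminescence (CellTiter-Glo, 30 min at RT).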
* = called active by the depositor; ? = inconclusive; . = no result shown; [ ] = remark or other dose. The call rests on the fitted dose curve; in most records, active means well fitted curve in the direction sought with a large enough effect; inconclusive means small, poorly fitted or top-dose-only effect, or another doubt; inactive means no such curve, though single readings can be large; an effect the other way counts as inactive or inconclusive. On the % scale 0 is the no-effect control and ±100 the full control effect; potency means the concentration at half of the fitted maximal effect.

SMILES	VP16 counter	DT40 TDP1 CPT	RORg inh	TDP1 inh	DT40 TDP1 no CPT
Cc1ccc(C(=O)Nc2nc(COc3ccccc3)cs2)s1	-15%	?	10µM*	-1%	?
COc1ccc(/C=C/C(=O)NCCN2CCOCC2)cc1OC	-8%	?	5%	-4%	21µM*
OC1c2cc(Br)ccc2N=C2CCCCCN21 (configuration not stated)	.	?	.	.	16µM*
Cc1ccc(C)c(-c2cc(C(=O)NCc3cccs3)c3ccccc3n2)c1	-5%	?	?	-4%	?
Cc1sc2nc3n(c(=O)c2c1C)CCCCC3	24%	-17%	?	3%[56.1 µM]	?
O=C1NC[C@H](c2ccccc2)N(CCc2cc(C(F)(F)F)cc(C(F)(F)F)c2)C1=O	-10%	?	20%	5%	?
O=Cc1ccc(N2CCCC2)c([N+](=O)[O-])c1	2%	-7%	16%	0%	-23%
CCOC(=O)Cn1nc(/C=C/c2ccc(OC)cc2)ccc1=O	.	-19%	.	.	-27%
Cc1ccc2nc(Nc3nc(=O)c4ccccc4n3C)nc(C)c2c1	1µM*	.	0.79µM*	5%	.
CCOc1ccc(/C=N/NC(=O)c2nnn(-c3nonc3N)c2COc2ccc(F)cc2)cc1	-16%	?	-24%	-1%	?
Cc1ccc(C(=O)N2CCN(c3ccc4c(c3)C3CC4CCN3C(=O)OCc3ccccc3)CC2)cc1 (configuration not stated)	.	16µM*	.	.	15µM*
CCOCCCNC(=S)NCCCNc1nc2c(C)c(C)ccc2cc1C#N	?	?	11µM*	2%	?
O=C(Nc1ccc2c(c1)CCCN2C(=O)c1cccs1)c1c(F)cccc1F	-7%	?	22%	2%	?
COc1ccc(C(=O)N2CCN(C(=O)c3ccncc3)CC2)cc1	-15%	-7%	-8%	5%	-4%
Cc1ccc(NC(=O)Cn2c(=O)ccc3cc(S(=O)(=O)N4CCC(C)CC4)ccc32)cc1C	.	?	.	7%	-60%
N#Cc1ccc(C(=O)N2CCC3CC2c2cc(N4CCCCC4)ccc23)cc1 (configuration not stated)	.	16µM*	.	.	16µM*
O=C(Cn1c2c(sc1=O)C1c3ccccc3OCC1CS2)Nc1ccc(Cl)cc1 (configuration not stated)	-22%	?	?	5%	?
CCN1CCN(Cc2ccc(NC(=O)c3cc(NC(=O)N4CCNC4=O)cc(OC)c3)cc2C(F)(F)F)CC1	0%	16µM*	4%	7%	21µM*
COc1ccc(-c2c(C#Cc3ccsc3)c3cc(-c4ccc5c(c4)OCCO5)ccc3n2C)cc1	.	-23%	.	0%	-7%
CCOC(=O)COc1ccc(CC)cc1C(=O)c1ccn2nc(-c3ccc(F)cc3)cc2n1	.	?	.	-5%	?
CCOc1ccc(CN2C(=O)CCC2(C)C(=O)NCc2cccnc2)cc1 (configuration not stated)	1%	-27%	-15%	-2%	?
COc1ccc(OC)c(NC(=O)Cn2cnc3ccc(S(=O)(=O)N4CCC(C)CC4)cc3c2=O)c1	.	23µM*	.	8%	?
COc1ccc(-c2cc(C(=O)Nc3sc4c(c3C#N)CCCC4)c3ccccc3n2)cc1	-6%	-22%	-16%	0%	?
COc1ccc2[nH]c3c(c2c1)CCN1C(=O)C(CC(=O)NCC24CC5CC(CC(C5)C2)C4)C[C@H](C(=O)N2CCOCC2)[C@@]31CCC1CCCC1 (some centres not stated)	.	?	.	1%[56.1 µM]	?
NC(=S)NN=C1c2ccccc2-c2c(F)c(F)c(F)c(F)c21	.	7.3µM*	.	.	12µM*

Screens (PubChem)
